Laboratory results published in PubChem BioAssay.
Records with an inconclusive call do not appear. For some of these results: Entries with a potency or affinity are not part of this list. The source made the active and inactive calls. Unless noted, no cut-off is given here; in the data, nearly all actives have AC50 up to about 26 µM.

Experiments:
[1] = viability loss in pontine glioma line – cell-based, SU-DIPG-XVII, MIPE5.0, CellTiter-Glo, qHTS, dose response (AID 1347060); settings: CellTiter-Glo ATP luminescence;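 for AC50: cells exposed to compound for 48 hours before viability readout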
[2] = viability loss in pontine glioma line – cell-based, SU-DIPG-XIII, MIPE4.0, CellTiter-Glo, qHTS, dose response (AID 1347061; cut-off not given, nearly all actives have AC50 up to about 37 µM;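 note: cells exposed to compound for 48 hours before readout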); settings: CellTiter-Glo ATP luminescence
[3] = viability loss in pontine glioma line – cell-based, SU-DIPG-XXV, MIPE5.0, CellTiter-Glo, qHTS, dose response (AID 1347065); settings: CellTiter-Glo ATP luminescence;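 note: cells exposed to compound for 48 hours before ATP readout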
[4] = growth inhibition of DIPG cells – cell-based, MIPE4.0 library, CellTiter-Glo luminescence, qHTS (AID 1347066; cut-off not given, nearly all actives have AC50 up to about 30 µM;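 note: cells exposed to compound for 48 hours before readout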); settings: SU-DIPG-VI viability, CellTiter-Glo ATP luminescence
[5] = growth inhibition of DIPG cells – cell-based, MIPE5.0 library, qHTS (AID 1347068; cut-off not given, nearly all actives have IC50 up to about 30 µM); settings: SU-DIPG-XXV viability
[6] = compounds altering viability of human ES cells (AID 493140; call rule not given here;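 note: cells exposed to compounds for four days before counting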); settings: human embryonic stem cell survival screen; stronger effect = higher value
[7] = test system: Hepatitis C virus NS3 helicase; test: blockers of NS3h binding to ssDNA – biochemical, fluorescence polarization, LOPAC1280 library, primary screen (AID 687035; in the data active = inhibition above about 37%); settings: Purified HCV NS3 helicase, Cy5-dT15 ssDNA binding fluorescence polarization; stronger effect = higher value; concentration not given here
[8] = compounds altering Cy5-DNA-NS3h complex signal – biochemical, LOPAC1280, artefact control for HCV NS3 helicase inhibitor project (AID 687037; call rule not given here); settings: Cy5-DNA-NS3h complex fluorescence interference counterscreen
[9] = blockers of cellular phospholipid synthesis – cell-based, LOPAC library, screen 4, primary screen (AID 1347384; call rule not given here); settings: animal cells, phospholipid biosynthesis inhibition screen; at 10 µM
[10] = restoration of touch response, mutant HTT neurons – whole organism, C. elegans mechanosensory neurons, N-terminal huntingtin (AID 1599); settings: C. elegans polyQ-huntingtin mechanosensory neurons, stronger effect = higher value
[11] = GFP-Q80 aggregate reduction, neuronal-like cells, cell-based, NGF-treated PC12, GFPQ80 (AID 1614); settings: PC12 NGF-treated GFP-polyQ80 inclusion reduction;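 note: lower means fewer inclusions and 0 means no inclusions at all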
[12] = 75Q-TubH aggregate inhibition, S. cerevisiae, yeast (AID 1616); settings: S. cerevisiae 75Q-TubH polyglutamine aggregation suppression; stronger effect = higher value
[13] = viability loss in pontine glioma line – cell-based, JHH-DIPG-1, MIPE4.0, CellTiter-Glo, qHTS, dose response (AID 1347062; cut-off not given, nearly all actives have AC50 up to about 27 µM); settings: JHH-DIPG-1 viability, CellTiter-Glo ATP luminescence
[14] = viability loss in pontine glioma line – cell-based, SU-DIPG-IV, MIPE4.0, CellTiter-Glo, qHTS, dose response (AID 1347063; cut-off not given, nearly all actives have AC50 up to about 30 µM;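 note: compound exposure lasted 48 hours before the viability readout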); settings: CellTiter-Glo ATP luminescence
[15] = JHH-DIPG-1 glioma cell viability, MIPE5.0 library, CellTiter-Glo luminescence, qHTS (AID 1347067); settings: JHH-DIPG-1 glioma viability, CellTiter-Glo ATP luminescence;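 note: cells exposed to compound for 48 hours before readout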

SMILES | AC50 [1] | outcome [2] | AC50 [3] | outcome [4] | outcome [5] | survival [6] | inhibition [7] | fluorescence ratio (interference) [8] | outcome [9] | rescue above control [10] | inclusion score [11] | aggregation suppression score [12] | outcome [1] | outcome [13] | outcome [14] | outcome [3] | outcome [15]
CCCCCN=C(N)N/N=C/c1c[nH]c2ccc(OC)cc12 | 13.2 µM (active) | inactive | 14.8 µM (active) | inactive | inactive |  |  |  |  |  |  |  |  |  |  |  | 
CC1=NS(=O)(=O)c2cc(Cl)ccc2N1 |  |  |  |  |  | 11.5 (inactive) | -1% (inactive) | 1 (inactive) | inactive |  |  |  |  |  |  |  | 
NNC(=O)c1ccncc1 |  | inactive |  | inactive | inactive | 30.9 (inactive) |  |  |  | -6.58 | 2 | 1.6 | inactive | inactive | inactive | inactive | inactive
CC(C)Cc1ccc(C(C)C(=O)O)cc1 (centres undefined) |  | inactive |  | inactive | inactive |  | -2% (inactive) | 1 (inactive) | inactive | 11.4 | 2 | -0.00282 | inactive | inactive | inactive | inactive | 
N[C@@H]1CONC1=O |  | inactive |  | inactive | inactive | 4.33 (inactive) | -2% (inactive) | 0.9 (inactive) | inactive | -2.84 | 2 | 1.32 | inactive | inactive | inactive | inactive | inactive
